In PubChem BioAssay (Tox21):
Where “and” joins values, the source holds several entries; their conditions need not be identical. Identical values can stand only once. Results filed as inconclusive are left out. Some structures have more than one record in an assay (separate samples or runs), and their calls can disagree. Calls of active or inactive are those of the source. Unless noted, calls follow the shape of the dose curve; as a rule, active = well fitted curve in the direction sought with a large enough effect in the repeat runs; inconclusive = weak or mixed curves; inactive = no such curve, though single readings can be large; an effect the other way counts as inactive or inconclusive.

Assays:
[1] = qHTS assay for small molecule agonists of the p53 signaling pathway (AID 651631; calls by dose curve; also: nearly all actives have a fitted effect of over 15% in size; also: potency is read from the fitted curve at half-maximal effect)
Outline: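 Agonist mode screen using a stably integrated beta-lactamase gene under p53 response elements in HCT-116 cells. Compound exposure lasts 16 h at 37 °C; fluorescence intensity is measured following 2 h FRET substrate loading.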

[2] = qHTS assay for small molecules that induce genotoxicity in human embryonic kidney cells expressing luciferase-tagged ATAD5 (AID 651632); also: nearly all actives have a fitted effect of over 15% in size; also: potency is read from the fitted curve at half-maximal effect
Outline: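 A rise in luciferase signal from ATAD5-tagged HEK293T cells marks genetic stress. Cells were exposed to compounds for 16 hr at 37C, 5% CO2, then luciferase was quantified after a 30 min room-temperature incubation with Amplite.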

[3] = qHTS assay for small molecule agonists of the p53 signaling pathway - cell viability (AID 651633; calls by dose curve; also: nearly all actives have a fitted effect of over 30% in size; also: potency is read from the fitted curve at half-maximal effect)
Outline: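 p53RE-bla cells, seeded at 4,000 per well and rested 5 h at 37 C/5% CO2, received compounds in DMSO for 16 h at 37 C. CellTiter-Glo was then added, and luminescence was read after 30 min at room temperature to gauge cytotoxicity.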

[4] = qHTS assay for small molecules that induce genotoxicity in human embryonic kidney cells expressing luciferase-tagged ATAD5 - cell viability (AID 651634; calls by dose curve; also: nearly all actives have a fitted effect of over 25% in size; also: potency is read from the fitted curve at half-maximal effect)
Outline: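 Cytotoxicity counter-readout: after 15.5 hr compound treatment at 37C, live-cell protease activity in ATAD5-luciferase HEK293T cells measured by CellTiter-Fluor fluorescence, 30 min development at 37C.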

[5] = qHTS assay for small molecule disruptors of the mitochondrial membrane potential - cell viability (AID 720634; calls by dose curve; also: nearly all actives have a fitted effect of over 20% in size; also: potency is read from the fitted curve at half-maximal effect)
Outline: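 Cytotoxicity was quantified from ATP content by CellTiter-Glo luminescence in the same wells as the MMP dye read-out. HepG2 (2,000 cells/well) were plated overnight and exposed to compounds for 1 hr at 37 C.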

[6] = qHTS assay for small molecule disruptors of the mitochondrial membrane potential (AID 720635); also: potency is read from the fitted curve at half-maximal effect
Outline: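 HepG2 cells (2,000/well) attached overnight at 37C, then took compound for 1 hr at 37C, 5% CO2. Mito-MPS dye was added for 30 min; fluorescence was read at 490/535 nm (monomers) and 540/590 nm (aggregates).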

[7] = qHTS assay to test for compound auto fluorescence at 590 nm (red) in HepG2 cells (AID 720674)
Outline: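 Rose Bengal sodium served as the red fluorophore standard. HepG2 monolayers (overnight attachment, MEM with 10% FBS) were exposed to test compounds for 1 hr at 37 C and read at Ex 540/Em 590 nm.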

[8] = qHTS assay to test for compound auto fluorescence at 535 nm (green) in HepG2 cells (AID 720675)
[9] = qHTS assay to test for compound auto fluorescence at 460 nm (blue) in HEK293 cells (AID 720678)
Outline: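 Cells were seeded and left to adhere for 4-5 hr at 37C. Compounds were then pin-transferred. After an overnight incubation at 37C under 5% CO2, intrinsic fluorescence at 405/460 nm was measured and referenced to triamterene.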

[10] = qHTS assay to test for compound auto fluorescence at 590 nm (red) in HEK293 cells (AID 720679)
Outline: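 Each well held 2,000 HEK293 cells in medium containing 10% dialyzed FBS. Following 4-5 hr attachment at 37C, 23 nL test compound or DMSO was added; plates sat overnight, and red fluorescence (540/590nm) was recorded.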

[11] = qHTS assay to test for compound auto fluorescence at 535 nm (green) in HEK293 cells (AID 720680)
[12] = qHTS assay to test for compound auto fluorescence at 460 nm (blue) in HEK293 cell free culture (AID 720681)
Outline: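 Test compounds were pinned into cell-free culture medium (DMEM with 10% FBS) and fluorescence was read directly at Ex/Em 405/460 nm. Signals were expressed as fluorescence equivalents of triamterene, with DMSO vehicle as control.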

[13] = qHTS assay to test for compound auto fluorescence at 535 nm (green) in HEK293 cell free culture (AID 720682)
Outline: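 No cells present: wells hold DMEM supplemented with 10% FBS, into which compound or vehicle is pinned. Green emission is then recorded (485 nm excitation, 535 nm emission) and scaled to fluorescein.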

[14] = qHTS assay to test for compound auto fluorescence at 590 nm (red) in HEK293 cell free culture (AID 720683)
Outline: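 Tox21 10K library compounds were pinned into cell-free DMEM with 10% FBS and fluorescence was read at excitation 540 nm. Activity is expressed as Rose Bengal sodium equivalency.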

[15] = qHTS assay to test for compound auto fluorescence at 590 nm (red) in HepG2 cell free culture (AID 720684)
Outline: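 Ex 540 / Em 590 nm read of compound in cell-free MEM (10% FBS). Rose Bengal sodium reference.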

[16] = qHTS assay to test for compound auto fluorescence at 460 nm (blue) in HepG2 cell free culture (AID 720685)
Outline: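 Cell-free plates of MEM plus 10% FBS received 23 nL compound or DMSO vehicle; blue-channel (405/460 nm) intensity scored against triamterene as reference fluorophore.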

[17] = qHTS assay to test for compound auto fluorescence at 535 nm (green) in HepG2 cell free culture (AID 720686)
[18] = qHTS assay to test for compound auto fluorescence at 460 nm (blue) in HepG2 cells (AID 720687)
Outline: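 Cells (2,000/well in MEM with 10% FBS) attached overnight at 37 C, then were exposed to compound or DMSO for 1 hr at 37 C, 5% CO2. Fluorescence read at Ex/Em 405/460 nm, expressed as triamterene-equivalent signal.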

[19] = target: Glucocorticoid receptor (Homo sapiens) (UniProt P04150); test: qHTS assay to identify small molecule agonists of the glucocorticoid receptor (GR) signaling pathway (AID 720691; active = well fitted activation curve with a large enough effect in the signal ratio in the repeat runs, not every such curve was filed as active; the % refers to the signal ratio)
Outline: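 Agonist-mode qHTS in HeLa cells stably expressing a glucocorticoid-response-element beta-lactamase reporter. Fluorescence intensity read with FRET substrate (2 h, room temperature) after 18 h compound treatment at 37 C.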

[20] = target: Glucocorticoid receptor (Homo sapiens) (UniProt P04150); test: qHTS assay to identify small molecule antagonists of the glucocorticoid receptor (GR) signaling pathway (AID 720692; active = well fitted inhibition curve with a large enough effect in the signal ratio in the repeat runs, not every such curve was filed as active; the % refers to the signal ratio)
Outline: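 Inhibition of dexamethasone-driven (5 nM final) beta-lactamase expression was measured in GRE-reporter HeLa cells over 18 h at 37C. Fluorescence was read after 2 h with the B/G FRET substrate at room temperature.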

Measured: Potency

Chain of Glucocorticoid receptor (Homo sapiens) (P04150 whole entry, looked up): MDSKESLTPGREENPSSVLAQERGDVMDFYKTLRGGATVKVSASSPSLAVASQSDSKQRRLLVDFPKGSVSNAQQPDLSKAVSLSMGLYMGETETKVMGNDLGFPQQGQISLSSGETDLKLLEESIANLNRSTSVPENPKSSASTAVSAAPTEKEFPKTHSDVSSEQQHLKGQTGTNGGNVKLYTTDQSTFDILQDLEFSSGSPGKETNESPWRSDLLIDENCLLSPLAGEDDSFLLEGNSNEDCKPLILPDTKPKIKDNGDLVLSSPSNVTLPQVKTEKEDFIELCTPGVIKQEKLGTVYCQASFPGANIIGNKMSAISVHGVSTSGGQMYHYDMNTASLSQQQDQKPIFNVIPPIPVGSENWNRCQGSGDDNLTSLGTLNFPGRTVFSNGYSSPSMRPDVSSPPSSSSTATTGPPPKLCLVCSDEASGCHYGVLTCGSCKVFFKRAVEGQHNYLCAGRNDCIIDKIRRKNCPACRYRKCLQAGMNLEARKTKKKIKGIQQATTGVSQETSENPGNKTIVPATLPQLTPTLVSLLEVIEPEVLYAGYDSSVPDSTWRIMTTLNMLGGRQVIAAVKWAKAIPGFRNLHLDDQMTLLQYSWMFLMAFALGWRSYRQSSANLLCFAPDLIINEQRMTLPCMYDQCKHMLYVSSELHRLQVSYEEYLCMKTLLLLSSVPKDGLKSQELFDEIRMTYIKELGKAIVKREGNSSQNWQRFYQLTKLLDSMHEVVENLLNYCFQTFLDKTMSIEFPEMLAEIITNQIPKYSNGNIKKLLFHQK

N#CC(c1ccccc1)c1ccccc1
active: [6] 7.69 µM
inactive: all other assays above

CCOS(=O)(=O)OCC
not listed: [20]
inactive: all other assays above

O=C(O)c1nn(Cc2ccc(Cl)cc2Cl)c2ccccc12
not listed: [19] | [20]
inactive: all other assays above

CCOP(=O)(OCC)OCC
not listed: [19]
inactive: all other assays above

c1ccc2c(c1)Nc1ccccc1S2
active: [5] 29.8 µM | [6] 7.5 µM and 4.33 µM
not listed: [19] | [20]
inactive: all other assays above

CCCCOC(=O)COC(=O)c1ccccc1C(=O)OCCCC
not listed: [8] | [19] | [20]
inactive: all other assays above

CCCCOCCOC(C)=O
active: [6] 53 µM
inactive: all other assays above

N#Cc1c(Cl)c(Cl)c(Cl)c(C#N)c1Cl
active: [1] 21.3 µM and 30.6 µM | [2] 424 nM and 864 nM | [3] 6.73 µM and 9.69 µM | [4] 30 µM and 8.63 µM | [5] 19 µM and 21.7 µM | [6] 3.37 µM and 27.3 µM
not listed: [19] | [20]
inactive: all other assays above

NC(=O)CN1CCCC1=O
inactive: all assays above

CC1(C)C(C(=O)OC(C#N)c2cccc(Oc3ccccc3)c2)C1(C)C (stereo not given)
active: [5] 54.4 µM | [6] 30.9 µM
not listed: [8] | [19] | [20]
inactive: all other assays above

O=P(OCCCl)(OCCCl)OCCCl
not listed: [19] | [20]
inactive: all other assays above

O=NN(c1ccccc1)c1ccccc1
not listed: [20]
inactive: all other assays above

C[C@]12CC[C@H]3[C@@H](CCC4=CC(=O)CC[C@@H]43)[C@@H]1CC[C@@H]2O
not listed: [19] | [20]
inactive: all other assays above

N#CCCCCC#N
not listed: [19]
inactive: all other assays above

Cc1ccc(N=CN(C)C=Nc2ccc(C)cc2C)c(C)c1
inactive and 54.7 µM (active): [3]
not listed: [20]
inactive: all other assays above

Oc1ccc(Cl)cc1Cl
active: [6] 30.4 µM and 27.3 µM
not listed: [20]
inactive: all other assays above

CN(C)c1ccccc1
not listed: [19]
inactive: all other assays above

Clc1ccc(C(Cl)(Cl)Cl)cc1
not listed: [19] | [20]
inactive: all other assays above

ClCc1ccccn1
inactive: all assays above

O=[N+]([O-])c1ccc(Cl)c([N+](=O)[O-])c1
active: [1] 55.3 µM and 12.2 µM | [2] 24.7 µM | [3] 22 µM and 54.5 µM | [4] 55.3 µM and 68.6 µM | [5] 22 µM and 21.7 µM | [6] 8.77 µM and 8.63 µM
not listed: [19] | [20]
inactive: all other assays above

CCCCCCCCCCCCCl
not listed: [19] | [20]
inactive: all other assays above

CC(C)Nc1nc(Cl)nc(NC(C)C)n1
not listed: [19] | [20]
inactive: all other assays above

CC(C)(C#N)N=NC(C)(C)C#N
not listed: [8] | [19] | [20]
inactive: all other assays above

CNC(=O)Oc1cccc2c1OC(C)(C)C2
not listed: [8] | [19] | [20]
inactive: all other assays above

CCC/C=N/O
not listed: [19]
inactive: all other assays above

CC(C)CON=O
not listed: [19]
inactive: all other assays above

CN(C)P(=O)(N(C)C)N(C)C
not listed: [19] | [20]
inactive: all other assays above

CCN(CC)C(=O)C(C)Oc1cccc2ccccc12 (stereo not given)
not listed: [8] | [19] | [20]
inactive: all other assays above

Cn1c(-c2ccccc2)cc(-c2ccccc2)[n+]1C
not listed: [20]
inactive: all other assays above
